Results reported in PubChem BioAssay (Tox21).
Inconclusive results are not listed. Where a call stands in place of a potency, no number is given. Unmarked numbers belong to inactive results. Calls of active or inactive are those of the source. The call rests on the fitted dose curve; in most records, active means well fitted inhibition curve with a large enough effect in the repeat runs; inconclusive means weak or mixed curves; inactive means no such curve, though single readings can be large or run the other way.

target: Cytochrome P450 2C9 (Homo sapiens) (UniProt P11712); assay: Cytochrome P450 Family 2 Subfamily C Member 9 (CYP2C9) small molecule antagonists: luciferase reporter qHTS assay (AID 1671198); conditions: P450-Glo CYP2C9 enzyme assay, luciferin luminescence; series mostly up to 115 µM; further: nearly all actives have a fitted effect of over 50% in size
Sequence (P11712 whole entry, looked up): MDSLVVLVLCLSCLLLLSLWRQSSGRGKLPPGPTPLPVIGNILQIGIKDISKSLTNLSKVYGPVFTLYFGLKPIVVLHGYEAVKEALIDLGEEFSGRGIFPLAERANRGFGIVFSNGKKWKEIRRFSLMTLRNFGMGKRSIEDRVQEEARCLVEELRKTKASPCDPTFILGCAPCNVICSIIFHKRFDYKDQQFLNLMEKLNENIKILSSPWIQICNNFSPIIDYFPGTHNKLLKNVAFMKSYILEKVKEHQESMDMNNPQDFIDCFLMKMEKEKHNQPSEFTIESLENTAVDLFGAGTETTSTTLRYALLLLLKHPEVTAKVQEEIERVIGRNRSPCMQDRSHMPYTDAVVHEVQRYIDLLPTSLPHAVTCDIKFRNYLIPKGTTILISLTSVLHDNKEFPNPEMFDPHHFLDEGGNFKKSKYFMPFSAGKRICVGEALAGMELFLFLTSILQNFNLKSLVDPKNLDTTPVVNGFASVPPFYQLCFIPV
Description: U.S. Tox21 Program National Center for Advancing Translational Sciences [NCATS] U.S. Environmental Protection Agency [EPA] National Institutes of Environmental Health Sciences [NIEHS] National Toxicology Program [NTP] U.S. Food and Drug Administration [FDA] Tox21 Assay Overview: Cytochrome P450 (CYP) enzymes are membrane-bound hemeproteins that play a key role in metabolism of drugs and xenobiotics. Evaluation of the effect of chemicals on CYP isozymes is useful to minimize the adverse drug reactions and toxicities in drug development process. Tox21 chemicals were tested for their effect on CYP enzyme activities by using P450-Glo (TM) screening systems (Promega Corporation, Madison, WI). These systems provide a luminescent method containing proluciferin substrates and are converted to luciferin products by CYP isozymes. The luciferin products formed are detected with a luciferin detection reagent, and the amount of light produced is proportional to CYP activity. P450-Glo (TM) CYP2C9 screening system (Catalog. No. V9790) was used to detect the compounds that interfere in CYP2C9 activity.
Tox21 Assay Protocol Summary: Two ul of enzyme-substrate mix was dispensed into medium binding white/solid 1536-well plates (Greiner Bio-One North America Inc., Monroe, NC) using a BioRaptr Flying Reagent Dispenser (FRD, Beckman Coulter, Brea, CA). […] The assay plates were incubated at room temperature for 10 min. Then 2 ul of NADPH regeneration solution was added to each well of the assay plates using an FRD and incubated at 37C for 1 h. The reaction was stopped by adding 4 ul of detection reagent using an FRD and after 20 min incubation at room temperature the luminescence signal was measured using a ViewLux plate reader (Perkin Elmer, Shelton, CT). Data were expressed as relative luminescence units.
Potency means the concentration at half of the fitted maximal effect.

SMILES | Potency | activity change, negative = inhibition
CCC(C)C(C)(COC(N)=O)COC(N)=O (stereo not given) | inactive | –
COc1ccc2c(C(=O)c3ccc(Cl)cc3)c(C)n(CC(=O)O)c2c1 | 15.5 µM (active) | –
CCN[C@H](C)Cc1cccc(C(F)(F)F)c1 | inactive | –
NNCc1ccccc1 | 45.6 µM (active) | –
Cn1c(N)nc2c3cccnc3ccc21 | inactive | –
CCNP(=S)(OC)O/C(C)=C/C(=O)OC(C)C (stereo not given) | 0.633 µM (active) | –
CC[C@H](O)C(C[C@H](C)N(C)C)(c1ccccc1)c1ccccc1 | inactive | –
CCCN1CCC[C@@H]2Cc3[nH]ncc3C[C@H]21 | inactive | –
CCCOC(=O)Cc1ccc(OCC(=O)N(CC)CC)c(OC)c1 | inactive | –
O=[N+]([O-])CCO | inactive | –
CN(C)CCc1c[nH]c2cccc(OP(=O)(O)O)c12 | inactive | –
ClCOCCl | inactive | –
CC(C)NCC(O)c1ccc([N+](=O)[O-])cc1 (stereo not given) | inactive | –
C(COCC1CO1)OCC1CO1 (stereo not given) | inactive | –
S=C=S | 49.7 µM (active) | –
C=CCc1cc(OC)c2c(c1)OCO2 | 37.2 µM (active) | –
CCCOC(=O)c1cncn1C(C)c1ccccc1 (stereo not given) | 13.8 µM (active) | –
COC(=O)c1ccccc1CS(=O)(=O)NC(=O)Nc1nc(OC)cc(OC)n1 | inactive | –
CCC(C)(C#N)N=NC(C)(C#N)CC (stereo not given) | inactive | –
CCN(CCO)CCn1c(Cc2ccccc2)nc2c1c(=O)n(C)c(=O)n2C | inactive | –

SMILES | Potency | activity change, negative = inhibition
CCNc1nc(NCC)nc(SC)n1 | inactive | –
CC1N=C(N)OC1c1ccccc1 (stereo not given) | inactive | –
COc1cc(CCN)cc(OC)c1OC | inactive | –
CCC(=O)OC1(c2ccccc2)CCN(C)CC1 | inactive | –
CC(=O)CN(CC(C)=O)N=O | inactive | –
CC(C)N(Cc1ccccc1)C(=O)C(C)(C)C | 35.6 µM (active) | –
O=C(Cl)CCl | inactive | –
CC(C)(O)C(Cl)(Cl)Cl | inactive | –
CCN[C@@H](C)Cc1ccccc1 | inactive | –
Clc1cc2c(cc1Cl)Oc1cc(Cl)c(Cl)cc1O2 | – | 2.52% [at 0.435 µM]
CN(C)C(=O)Oc1cc(OC(=O)N(C)C)cc(C(O)CNC(C)(C)C)c1 (stereo not given) | inactive | –
CCCCCCC(=O)CCCCCC/C=C/C[C@@H](O)[C@H](O)[C@@](N)(CO)C(=O)O | – | 9.38% [at 23.6 µM]
BrCCc1ccccc1 | inactive | –
CC#Cc1cc(C)nc(Nc2ccccc2)n1 | 35.5 µM (active) | –
Oc1ccc(Cc2ccc(O)cc2)cc1 | inactive | –
COc1cccc([C@@]2(O)CCCC[C@@H]2CN(C)C)c1 | inactive | –
CN(C)CCN(C)C | inactive | –
COc1ccccc1OC | inactive | –
O=C(NC(O)C(Cl)(Cl)Cl)NC(O)C(Cl)(Cl)Cl (stereo not given) | inactive | –
CCOC(=O)C(Cl)Cc1cc(-n2nc(C)n(C(F)F)c2=O)c(F)cc1Cl (stereo not given) | 7.1 µM (active) | –
